Data on four molecules can be found in PubChem BioAssay.

Assay [1] can be described thus: growth inhibition, single agent or in combination, cell-based, chromothripsis tumors, cisplatin or BGB combos (AID 1671449).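 Also: cells exposed for 96 hours; 0% = vehicle DMSO and 100% = killing by high DMSO.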 Conditions: LFS_MB_P medulloblastoma cells.
Assay [2] is described as follows: growth inhibition, single agent and combos, cell-based, chromothripsis tumors, cisplatin or BGB combos (AID 1671450).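 Also: cells exposed to compound for four days; 0% = vehicle DMSO and 100% = cell killing by high DMSO.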 Conditions: HDN33 neuroblastoma cells, stronger effect = higher value.
The nature of assay [3]: growth inhibition, single agents and combos, ICB984, cell-based, cisplatin or BGB combos, synergistic combos for chromothripsis tumors (AID 1671451; call rule not given here;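 also: cells exposed for 96 hours before readout; 0% = vehicle DMSO and 100% = killing by high DMSO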). Conditions: ICB984 medulloblastoma cells, drug combinations, stronger effect = higher value.
Assay [4] can be described thus: growth inhibition, single agents and combos, LFS_MB_1R, cell-based, cisplatin or BGB combos, synergistic combos for chromothripsis tumors (AID 1671452).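 Also: cells exposed for 96 hours before readout.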 The settings on record: LFS_MB_1R medulloblastoma cells, stronger effect = higher value.
Assay [5] in a line: growth inhibition, single agents and combos, HTB85, cell-based, BGB or cisplatin IC20 combos, synergistic combos for chromothripsis tumors (AID 1671453).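 Also: cells exposed for 96 hours before readout; 0% = vehicle DMSO and 100% = high DMSO killing control.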 The settings on record: HTB85 osteosarcoma cells, drug combinations, stronger effect = higher value.
A short description of assay [6]: growth inhibition, single agents and combos, CRL2098, cell-based, BGB or cisplatin IC20 combos, synergistic combos for chromothripsis tumors (AID 1671454).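 Also: cells exposed for 96 h before readout; 0% = vehicle DMSO and 100% = killing by high DMSO.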 Conditions: CRL2098 osteosarcoma cells, drug combinations, stronger effect = higher value.
Assay [7] can be described thus: growth inhibition, single agents and combos, HD-MB03, cell-based, BGB or cisplatin IC20 combos, synergistic combos for chromothripsis tumors (AID 1671455; in the data active = inhibition above about 83%;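 also: 0% = vehicle DMSO and 100% = high DMSO as cytotoxic control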). The settings on record: HD-MB03 medulloblastoma cells, stronger effect = higher value.
The nature of assay [8]: growth inhibition, single agents and combos, UWB1.289, cell-based, BGB or cisplatin combos, synergistic combos for chromothripsis tumors (AID 1671456).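 Also: cells exposed to compound for four days; 0% = vehicle DMSO and 100% = killing by high DMSO.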 The settings on record: UWB1.289 ovarian carcinoma cells, stronger effect = higher value.
A short description of assay [9]: growth inhibition, single agents and combos, LFS_MB_2R, cell-based, cisplatin combos, synergistic combos for chromothripsis tumors (AID 1671457).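 Also: cells exposed to compound for four days before readout.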 The settings on record: LFS_MB_2R medulloblastoma cells, stronger effect = higher value.
Assay [10] can be described thus: growth inhibition, MDA-MB-436, cell-based, BGB or cisplatin combos, synergistic combos for chromothripsis tumors (AID 1671458; call rule not given here;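 also: cells exposed for 96 hours; 0% = vehicle DMSO and 100% = killing by high DMSO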). Conditions: MDA-MB-436 breast carcinoma growth inhibition, drug combinations, stronger effect = higher value.
The nature of assay [11]: UWB1.289_BRCA1 ovarian cancer growth, cell-based, BGB or cisplatin combinations (AID 1671459). Conditions: UWB1.289 BRCA1 ovarian carcinoma, drug combinations, stronger effect = higher value.
Assay [12] is described as follows: drug combination toxicity in non-malignant astrocytes – cell-based, BGB or cisplatin IC20 combos, cytotoxicity control for chromothriptic childhood tumor combination screen (AID 1671460).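 Also: cells exposed to compounds for 96 hours before viability readout; 0% = vehicle and 100% = killing control.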 Conditions: Human astrocytes, viability inhibition, drug combinations, at 0.5 µM, stronger effect = higher value.
Assay [13] in a line: BT084 cell growth, single and combined drugs, ICGC_MB145, cisplatin and BGB IC40 combos (AID 1671461).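 Also: cells exposed to drugs for 96 hours; 0% = vehicle DMSO and 100% = high DMSO full killing control.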 Conditions: BT084 medulloblastoma cells, drug combinations, stronger effect = higher value.
Assay [14] is described as follows: RCMB18 cell growth, single agent and combined, cisplatin and BGB IC40 combos (AID 1671462).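 Also: cells exposed to compound for four days.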 The settings on record: RCMB18 medulloblastoma cells, stronger effect = higher value.
Assay [15] in a line: CRL1545 cell growth, single agent and combined, cisplatin and BGB IC20 combos (AID 1671464).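 Also: cells exposed to compound for 96 hours before readout; 0% = vehicle DMSO and 100% = high DMSO killing control.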 The settings on record: CRL1545 osteosarcoma cells, stronger effect = higher value.
Assay [16] can be described thus: galactose survival enhancers in mitochondrial complex I cybrids – cell-based, galactose medium, ATP luminescence, primary screen (AID 1645843;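 active = z-score of at least 1.8 in each of two replicates, scored against plate mean and spread of sample wells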;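 also: positive z means more ATP and so rescue of galactose-driven cybrid death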). Conditions: complex I mutant cybrid cells, 72 h, stronger effect = higher value.
Where [17] appears, read: measured here: combination with BGB IC40, at 0.05 µM.
Where [18] appears, read: measured here: with BGB IC20 combination, at 0.5 µM.
The mark [19] stands for this setting: measured here: with cisplatin IC20 combination, at 0.5 µM.
Setting [20] is: measured here: combination with cisplatin, at 0.5 µM.
Setting [21] is: measured here: combination with cisplatin, at 5 µM.

Activity calls are given as the source filed them. Rule as the data show it, unless noted: active = inhibition above about 80%; inactive = the rest.

Take `CCC(Sc1nnc2c3ccccc3n(CC)c2n1)C(=O)Nc1ccccc1OC` (stereo unspecified): the inhibition is -17.9% (inactive) in assay [1] (at 0.5 µM, stronger effect = higher value); -26% in assay [1] (measured here: combination with BGB IC20, at 0.005 µM); 87.7% in assay [1] (measured here: combination with BGB IC40, at 0.005 µM); -14.4% in [1] (setting [17]); -20.5% in [1] (measured here: combination with cisplatin, at 0.5 µM, stronger effect = higher value); -38.2% in [1] (measured here: combination with cisplatin, at 5 µM, stronger effect = higher value). The inhibition in assay [2] (BGB combo, at 5 µM) was -25%; in assay [2] (at 0.5 µM), -10.1% (inactive); in assay [2] (cisplatin combo, at 5 µM), 7.7%; in assay [2] (setting [18]), -15.6%; in [2] (setting [19]), -11.8%; in [2] (single agent, at 5 µM), 1.35%. Further, the inhibition was -20.7% in assay [3] (BGB IC20 combo, at 0.005 µM); -12.8% in assay [3] (BGB IC40 combo, at 0.005 µM); -32.4% in [3] (BGB IC40 combo, at 0.05 µM); -26.1% (inactive) in assay [3] (at 0.5 µM); -39.2% in assay [3] (cisplatin combo, at 0.05 µM); -34.7% in [3] (cisplatin combo, at 0.5 µM). Further, the inhibition in assay [3] (cisplatin combo, at 5 µM) was -6.65%; in assay [3] (measured here: 5 uM single agent, at 5 µM) it was -26%; in assay [4] (at 0.5 µM), -22.8% (inactive); in assay [4] (setting [17]) it was -32%; in assay [4] (setting [20]), -18.6%; in [4] (setting [21]), -34.1%. Besides, the inhibition in assay [5] (at 0.5 µM) was 0.76% (inactive); in assay [5] (measured here: with BGB IC20, at 0.5 µM), 6.64%; in [5] (measured here: with BGB IC20, at 5 µM) it was -8.08%; in assay [5] (measured here: with cisplatin IC20, at 0.5 µM) it was -8.64%; in assay [5] (measured here: with cisplatin IC20, at 5 µM), -18%; in assay [5] (single agent, at 5 µM), 3.91%. The inhibition is -23.4% (inactive) in assay [6] (at 0.5 µM); -38.3% in assay [6] (measured here: combination with BGB at IC20, at 0.5 µM); -32% in assay [6] (measured here: combination with cisplatin at IC20, at 0.5 µM); -13.9% (inactive) in [7] (at 0.5 µM); -20.2% in [7] (measured here: combo with BGB at IC20, at 0.5 µM); -12.1% in [7] (measured here: combo with cisplatin at IC20, at 0.5 µM). The inhibition in assay [8] (at 0.5 µM) is 1.85% (inactive); in [8] (measured here: inhibition with BGB combination, at 0.05 µM) it was -11.2%; in assay [8] (measured here: inhibition with cisplatin combination, at 0.05 µM), -1.41%; in assay [9] (at 0.5 µM) it was -23.8% (inactive); in assay [9] (setting [20]) it was -34.2%; in assay [9] (setting [21]), -45.7%. Also, the inhibition in assay [10] (at 0.5 µM) was -18.3% (inactive); in assay [10] (measured here: BGB combination, at 0.5 µM), -16.3%; in assay [10] (measured here: BGB combination, at 5 µM), -14.5%; in assay [10] (measured here: cisplatin combination, at 0.5 µM) it was -37.5%; in [10] (measured here: cisplatin combination, at 5 µM), -22%; in [11] (BGB combination, concentration series, at 5 µM), -8.24%. The inhibition was 0.44% (inactive) in assay [11] (at 0.5 µM); 11.1% in assay [11] (cisplatin combination, concentration series, at 5 µM); 10.6% (inactive) in assay [12]; 14.7% in [12] (measured here: combo with BGB IC20); 10.3% in assay [12] (measured here: combo with cisplatin IC20); -2.76% (inactive) in assay [13] (at 0.5 µM). For the same molecule, the inhibition in assay [13] (cisplatin combination, at 0.5 µM) is -8.44%; in assay [13] (cisplatin combination, at 5 µM), -148%; in assay [13] (measured here: BGB IC40 combination 0.05 uM, at 0.05 µM), -28.4%; in assay [13] (single agent, at 5 µM), -15.3%; in assay [14] (at 0.5 µM), -9.8% (inactive); in assay [14] (cisplatin combo, at 5 µM) it was -1.17%. Further, the inhibition was -28% in assay [14] (measured here: BGB IC40 combination, at 0.05 µM); -27.5% in [14] (setting [20]); -2.94% in assay [14] (single agent, at 5 µM); -6.26% (inactive) in assay [15] (at 0.5 µM); 3.68% in [15] (setting [18]); -13% in assay [15] (setting [19]). For the same molecule, the inhibition was -16.5% in [15] (single agent, at 0.05 µM) and 1.47% in assay [15] (single agent, at 5 µM).

Consider `Cn1cc(-c2cc(C(=O)N3CCc4ccccc4C3)c3cc(F)ccc3n2)cn1`, for which the z-score in assay [16] was 1 (inactive).

In the case of `COc1cccc(C(=O)N2CCC(n3cc(-c4ccccn4)nn3)CC2)c1`, the z-score in assay [16] is 0.785 (inactive).

As for `CCCc1cn(C2CCN(C(=O)CC3CC(C)(C)NC(C)(C)C3)CC2)nn1`, the z-score in assay [16] is -0.53 (inactive).

Broadly, the inhibition is the change of the read-out against control, counted positive when it falls.
